Several values for one entry are separate records, joined by “and”; a condition that tells them apart may be missing. Equal entries are not always repeated. The campaign covered roughly 350,000 compounds. About 6,000 (1.7%) were called active. Another 5% or so got no clear call; they are omitted. The sample holds actives, similar compounds and a random draw of the others, so the mix is not that of the screen. Rule as the data show it: active = CPE inhibition above about 20% (passing the limit was not always enough); inconclusive = no clear call, values can overlap the other calls; tested in BHK-21 cells. The source holds several records for some structures; these can differ, active in one and inactive in another.
Assay: inhibitors of DENV2 cytopathic effect, primary screen, cell-based, plate reader, single concentration (AID 651640);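 also: 0% = median of neutral control wells and 100% = median of positive control wells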
Conditions: DENV2-infected cells, cytopathic effect rescue, at 9.99 µM, stronger effect = higher value
With `CC(C)NC(=O)Nc1ccc2c(c1)C(=O)N([C@H](C)CO)C[C@@H](C)[C@@H](CN(C)S(=O)(=O)c1cccs1)OCCCC[C@@H](C)O2` the CPE inhibition was -0.241% (inactive). For `C[C@H]1CN([C@@H](C)CO)C(=O)c2cccc(NC(=O)Nc3ccccc3)c2O[C@@H]1CN(C)C(=O)Nc1cccc2ccccc12`, the CPE inhibition was 13.2% (inactive). With `CCCNC(=O)N1[C@@H](C#N)[C@H](c2ccc(-c3ccc(C(=O)N(C)C)cc3)cc2)[C@@H]1CO` the CPE inhibition was -5.96% (inactive). For `CCOC(=O)NNc1cc(C(F)(F)F)ccn1`, the CPE inhibition was -1.25% (inactive). With `C[C@H]1CN([C@@H](C)CO)C(=O)Cc2cc(NC(=O)Nc3ccc(F)cc3)ccc2O[C@H]1CN(C)S(=O)(=O)c1ccccc1` the CPE inhibition was 1.86% (inactive). With `C[C@H](O)C#Cc1ccc([C@H]2[C@H](CO)N3CCCCN(C(=O)c4ccc(F)cc4)C[C@@H]23)cc1` the CPE inhibition was 41.2% (active). With `O=C(NCC[C@H]1CC[C@H](NC(=O)C2CC2)[C@@H](CO)O1)c1ccc(F)cc1` the CPE inhibition was -6.48% (inactive). For `CC1C(=O)N(Cc2cn(Cc3ccco3)nn2)CCS(=O)(=O)N1Cc1ccc(-c2cccc(CO)c2)cc1` (configuration not stated), the CPE inhibition was -5.64% (inactive). With `COc1ccc(S(=O)(=O)Nc2ccc3c(c2)CC(=O)N([C@H](C)CO)C[C@H](C)[C@H](CN(C)C(=O)Nc2ccccc2)O3)cc1` the CPE inhibition was -6.98% (inactive). With `COCC(=O)N(C)C[C@H]1Oc2cc(Br)ccc2S(=O)(=O)N([C@H](C)CO)C[C@H]1C` the CPE inhibition was 21.7% (inactive) and 31.3% (active). For `CN1c2ccc(-c3cccc(C#N)c3)cc2[C@@H]2[C@@H](CCN2C(=O)C2CCC2)[C@@H]1CO`, the CPE inhibition was -11% (inactive). In the case of `O=C(N[C@H]1CC[C@@H](CCNS(=O)(=O)Cc2ccccc2)O[C@H]1CO)c1ccccc1F`, the CPE inhibition is reported as 5.12% (inactive). With `C[C@@H]1CN([C@H](C)CO)C(=O)c2cc(NC(=O)Nc3cccc4ccccc34)ccc2O[C@@H](C)CCCCO[C@H]1CN(C)S(=O)(=O)c1cccs1` the CPE inhibition was -15.6% (inactive). In the case of `CN1c2ccc(-c3ccc(C#N)cc3)cc2[C@@H]2[C@@H](CCN2S(=O)(=O)c2cccc(F)c2)[C@@H]1CO`, the CPE inhibition is reported as 2.27% (inactive). With `Nc1c(C(=O)c2cccs2)sc2nsc(SCCN3CCCCC3)c12` the CPE inhibition was 29.4% (active). In the case of `O=C(NCC[C@H]1CC[C@@H](NC(=O)c2ccncc2)[C@@H](CO)O1)Nc1ccc(Cl)cc1`, the CPE inhibition is reported as 3.84% (inactive). In the case of `COc1cc2c(cc1OC)C(Nc1ccc(S(N)(=O)=O)cc1)=NC(C)(C)C2`, the CPE inhibition is reported as 23.5% (active). In the case of `Cc1ccc(S(=O)(=O)N2[C@@H](c3cccc(Cl)c3)C(C(=O)O)=CC[C@H]2c2ccc(Cl)c(Cl)c2)cc1`, the CPE inhibition is reported as 40% (active). In the case of `CC(=O)N(C)C[C@@H]1Oc2ncc(C#Cc3ccc(F)cc3)cc2C(=O)N([C@H](C)CO)C[C@@H]1C`, the CPE inhibition is reported as 28.5% (active). With `C[C@@H]1CN([C@@H](C)CO)C(=O)c2cc(NC(=O)Nc3cccc4ccccc34)ccc2O[C@@H]1CN(C)Cc1ccc(-c2ccccc2)cc1` the CPE inhibition was 6.66% (inactive). With `C[C@H]1CN([C@@H](C)CO)C(=O)Cc2cc(NC(=O)Nc3cccc4ccccc34)ccc2O[C@@H]1CN(C)C` the CPE inhibition was 25.6% (active). In the case of `COC(=O)c1c(-c2ccc(OC)cc2)c2c(c3c4ccccc4n(S(=O)(=O)c4ccc(C)cc4)c13)C(=O)N(C)C2`, the CPE inhibition is reported as 2.43% (inactive). In the case of `C[C@H](CO)N1C[C@H](C)[C@H](CN(C)S(=O)(=O)c2cn(C)cn2)OCCCC[C@H](C)Oc2ccc(N(C)C)cc2C1=O`, the CPE inhibition is reported as 1.23% (inactive). With `CCCCN1CC(C)(C)[C@H](CC(=O)Nc2ccc(Br)cc2)C1=O` the CPE inhibition was 6.43% (inactive). With `COc1ccc2c(c1)[C@H]1[C@H](CO2)[C@H](c2ccccc2)[C@]2(C)C(=O)Nc3cc(F)c(F)cc3C(=O)N12` the CPE inhibition was -1.62% (inactive). For `C[C@@H]1CN([C@@H](C)CO)C(=O)c2cc(NS(C)(=O)=O)ccc2O[C@@H]1CN(C)C(=O)Nc1ccccc1`, the CPE inhibition was 4.47% (inactive). In the case of `O=C(C[C@@H]1CC[C@@H]2[C@H](COC[C@@H](O)CN2S(=O)(=O)c2ccccc2)O1)NCC1CCCCC1`, the CPE inhibition is reported as -12.1% (inactive). For `C[C@@H]1CN([C@@H](C)CO)C(=O)Cc2cc(NC(=O)Nc3ccc(C(F)(F)F)cc3)ccc2O[C@H]1CN(C)Cc1ccc(C(=O)O)cc1`, the CPE inhibition was 30.9% (active). In the case of `COc1ccccc1CN1CC[C@@H]2[C@@H](CO)Nc3ccc(C#Cc4ccccc4)cc3[C@@H]21`, the CPE inhibition is reported as -32.6% (inactive). In the case of `O=C(CN1CCC(NC(=O)Nc2ccccc2)CC1)Nc1cccc([N+](=O)[O-])c1`, the CPE inhibition is reported as -9.16% (inactive). With `C[C@@H]1CCCCO[C@@H](CN(C)C(=O)Nc2ccc(F)cc2)[C@H](C)CN([C@@H](C)CO)C(=O)c2cc(NS(=O)(=O)c3ccccc3)ccc2O1` the CPE inhibition was -1.25% (inactive). For `CCC(=O)Nc1ccc2c(c1)OC[C@@H](C)N(Cc1cncnc1)C[C@H](C)[C@@H](OC)CN(C)C2=O`, the CPE inhibition was 0.095% (inactive). In the case of `CCCNC(=O)N1CC2(C1)[C@H](c1ccccc1)[C@@H](CO)N2Cc1cccc(Cl)c1`, the CPE inhibition is reported as -0.258% (inactive). For `Cc1noc(C)c1S(=O)(=O)N(C)C[C@@H]1OCCCC[C@H](C)Oc2ccc(NC(=O)NC3CCCCC3)cc2C(=O)N([C@@H](C)CO)C[C@H]1C`, the CPE inhibition was -11.4% (inactive). For `COc1ccc(CCNC(=S)N2CCN(S(=O)(=O)c3ccc(F)cc3)CC2)cc1`, the CPE inhibition was 53.1% (active). For `O=C(C[C@H]1C[C@@H]2c3cc(NC(=O)c4ccc5c(c4)OCO5)ccc3O[C@@H]2[C@@H](CO)O1)NCCN1CCCCC1`, the CPE inhibition was -1.97% (inactive). For `COC(=O)c1cc2c(c3c4cc(F)ccc4n(S(=O)(=O)c4ccccc4)c13)C(=O)N(Cc1ccccc1OC)C2`, the CPE inhibition was 15.1% (inactive). In the case of `COc1ccc(-c2cnc3c(c2)C(=O)N([C@H](C)CO)C[C@@H](C)[C@H](CN(C)C(=O)Cc2ccncc2)O3)cc1`, the CPE inhibition is reported as -3.69% (inactive). In the case of `COc1ccc(N(C(=O)c2cccnc2)S(=O)(=O)c2ccc(OC)c(OC)c2)cc1`, the CPE inhibition is reported as 29.9% (active). In the case of `COCC(=O)Nc1ccc2c(c1)[C@@H]1C[C@@H](CC(=O)N3CCN(C)CC3)O[C@H](CO)[C@@H]1O2`, the CPE inhibition is reported as 2.6% (inactive). With `CCC(=O)N1CC2(C1)[C@H](c1ccccc1)[C@@H](CO)N2C(=O)c1ccccc1` the CPE inhibition was -0.875% (inactive). With `C[C@H]1CN([C@@H](C)CO)C(=O)Cc2cc(NC(=O)CCCCCC(=O)Nc3ccccc3N)ccc2O[C@@H]1CN(C)Cc1ccncc1` the CPE inhibition was -3.1% (inactive). For `Cc1ccc([C@@H]2CC=C(C(=O)O)[C@H](c3cccc(Cl)c3)N2S(=O)(=O)c2ccc(C)cc2)cc1`, the CPE inhibition was 42.3% (active). For `COc1ccc(CCNC2=CC(=O)CC(C)(C)C2)cc1`, the CPE inhibition was 16.6% (inactive). With `C[C@@H]1CN([C@H](C)CO)C(=O)c2cc(NC(=O)Nc3ccccc3)ccc2O[C@@H](C)CCCCO[C@H]1CN(C)Cc1ccc(C(F)(F)F)cc1` the CPE inhibition was -1.92% (inactive). In the case of `C[C@@H]1CN([C@H](C)CO)C(=O)c2cc(NC(=O)Nc3ccc(F)cc3)ccc2O[C@@H](C)CCCCO[C@@H]1CN(C)S(=O)(=O)c1cn(C)cn1`, the CPE inhibition is reported as 2.14% (inactive). With `CC(C)NC(=O)N(C)C[C@@H]1Oc2ncc(C3=CCCCC3)cc2C(=O)N([C@H](C)CO)C[C@@H]1C` the CPE inhibition was 4.71% (inactive). With `COc1ccccc1CNC(=O)C[C@@H]1C[C@@H]2c3cc(NC(=O)C4CCOCC4)ccc3O[C@@H]2[C@@H](CO)O1` the CPE inhibition was 2.24% (inactive). For `O=C(NC(=S)Nc1ccc(S(=O)(=O)Nc2ncccn2)cc1)c1cccc(Br)c1`, the CPE inhibition was -1.82% (inactive). For `C[C@H]1CN([C@@H](C)CO)C(=O)c2cccc(NC(=O)CCCCCC(=O)Nc3ccccc3N)c2O[C@@H]1CN(C)CC1CCCCC1`, the CPE inhibition was 1.77% (inactive). With `C[C@@H]1CCCCO[C@H](CN(C)C(=O)Nc2ccc(C(F)(F)F)cc2)[C@H](C)CN([C@H](C)CO)C(=O)c2cc(NC(=O)Nc3ccc(C(F)(F)F)cc3)ccc2O1` the CPE inhibition was 2.81% (inactive). For `Cc1ccc(S(=O)(=O)N(C)C[C@H]2Oc3c(NS(=O)(=O)c4cccs4)cccc3C(=O)N([C@@H](C)CO)C[C@@H]2C)cc1`, the CPE inhibition was -0.283% (inactive). For `COc1ccc(-c2sc3ccccc3c2-c2ccc(OCCN3CCOCC3)cc2)cc1`, the CPE inhibition was 9.44% (inactive). In the case of `CCCC/C=C/c1cccc2nncn12`, the CPE inhibition is reported as 28.7% (active). In the case of `CCCCCCn1c(=O)n2n(c1=O)C[C@]1(OC(=O)NCc3ccc(OC)c(OC)c3)CN(S(=O)(=O)c3ccc(C)cc3)C[C@]1(O)C2`, the CPE inhibition is reported as 33.2% (active). In the case of `C[C@@H]1CN([C@H](C)CO)C(=O)c2cc(C#CC3CCCC3)cnc2O[C@@H]1CN(C)C(=O)C1CCC1`, the CPE inhibition is reported as 0.319% (inactive). In the case of `C[C@@H]1CN([C@H](C)CO)C(=O)Cc2cc(NC(=O)Nc3ccc(C(F)(F)F)cc3)ccc2O[C@H]1CN(C)Cc1ccc(-c2ccccc2)cc1`, the CPE inhibition is reported as -23% (inactive). For `C[C@H]1CN([C@@H](C)CO)S(=O)(=O)c2ccc(C3=CCCC3)cc2O[C@H]1CN(C)C(=O)Nc1ccc2c(c1)OCO2`, the CPE inhibition was -1.69% (inactive). For `COc1ccc(OC)c(C(=O)c2ccc(Cl)cc2)c1`, the CPE inhibition was 1.87% (inactive). For `S=C(Nc1ccc(Cl)cc1Cl)N1CCCC1`, the CPE inhibition was -8.93% (inactive). In the case of `CO[C@H]1CN(C)C(=O)c2cc(NC(=O)c3cnccn3)ccc2OC[C@@H](C)N(CC2CC2)C[C@@H]1C`, the CPE inhibition is reported as 26.7% (active). In the case of `C[C@@H]1CN([C@H](C)CO)C(=O)c2cc(NC(=O)c3ccccc3)ccc2O[C@@H](C)CCCCO[C@H]1CN(C)S(=O)(=O)c1ccccc1`, the CPE inhibition is reported as -7.35% (inactive). With `C/C=C/c1ccc2c(c1)O[C@@H](CN(C)C(=O)Cc1ccccn1)[C@@H](C)CN([C@H](C)CO)S2(=O)=O` the CPE inhibition was 3.81% (inactive). With `C[C@@H]1CCCCO[C@@H](CN(C)C(=O)CCC(F)(F)F)[C@H](C)CN([C@@H](C)CO)C(=O)c2cc(NC(=O)CCCN(C)C)ccc2O1` the CPE inhibition was 3.1% (inactive). For `CCC(=O)N1CC2(C1)CN(Cc1ccccc1Cl)[C@@H](CO)c1[nH]c3cc(OC)ccc3c12`, the CPE inhibition was 1.97% (inactive). With `C[C@H](CO)N1C[C@H](C)[C@@H](CN(C)Cc2ccc(C(F)(F)F)cc2)Oc2ccc(NC(=O)Cn3cnnn3)cc2CC1=O` the CPE inhibition was 7.25% (inactive). In the case of `C[C@@H]1CN([C@@H](C)CO)C(=O)c2cc(NC(=O)CCN3CCOCC3)ccc2O[C@H]1CN(C)C(=O)NC1CCCCC1`, the CPE inhibition is reported as -3.33% (inactive). For `O=C(Cc1ccncc1)N1C[C@@H]2N[C@H](C1)C2c1ccc(-c2ccc(F)cc2)cc1` (some centres not stated), the CPE inhibition was 21.5% (active). With `O=C(OCC(=O)N1CCOCC1)c1ccc(N2CCOCC2)c([N+](=O)[O-])c1` the CPE inhibition was 2.84% (inactive). In the case of `COCC(=O)N1CCCCN2[C@H](CO)[C@H](c3ccc(-c4ccc(OC)cc4)cc3)[C@H]2C1`, the CPE inhibition is reported as -1.33% (inactive). For `O=C(c1cnccn1)N1CC2(C1)[C@H](c1ccccc1)[C@H](CO)N2C(=O)c1ccccc1`, the CPE inhibition was -6.13% (inactive). For `O=C(O)/C=C/c1ccc(OCCCF)cc1`, the CPE inhibition was -4.88% (inactive).
